ChEMBL document CHEMBL1157539, “Thousands of chemical starting points for antimalarial lead identification” (Nature, 2010)

How the values were obtained:
Type in all cases: functional
Plasmodium falciparum [1] = assay: GSK_TCMDC: Inhibition of Plasmodium falciparum 3D7 in whole red blood cells, using parasite LDH activity as an index of growth. Test compounds present at 2uM
Plasmodium falciparum [2] = assay: GSK_TCMDC: Inhibition of Plasmodium falciparum Dd2 in whole red blood cells, using parasite LDH activity as an index of growth. Test compounds present at 2uM
HepG2 = assay: GSK_TCMDC: Percent inhibition of human HepG2 cell line. Test compounds present at 10uM.

| Compound | Inhibition (Plasmodium falciparum [1]) [%] | Inhibition (Plasmodium falciparum [2]) [%] | Inhibition (HepG2) [%] |
| --- | --- | --- | --- |
| COc1ccc2nccc([C@@H](O)CN3CCC(NC(=O)c4ccc5cc[nH]c5c4)CC3)c2c1.CS(=O)(=O)O | 91 | 23 | 21 |
| O=C(C1CC1)N1c2ccccc2CCc2ccccc21 | 98 | 57 | 40 |
| CC(C)(C(=O)Nc1ccc(N2CCC3(CCCN(CC4CC4)C3)CC2)c(Cl)c1)c1cccc(C(F)(F)F)c1 | 92 | 0 | 27 |
| COc1cc(F)c2nccc([C@@H](O)CN3CCC(NCc4ccc5c(n4)NC(=O)CS5)CC3)c2c1 | 100 | 25 | 23 |
| COc1ccc(CCNC(=O)c2cc(C)ccc2O)cc1-c1ccc(C(C)(C)C)cc1 | 97 | 94 | 1 |
| CN(C)c1ccc(C=Cc2ccc3ccccc3n2)c(Cl)c1 | 94 | 95 | 59 |
| CC(C)Cc1c(O)nc(SCCN2CCOCC2)[nH]c1=O.Cl | 88 | 0 | 19 |
| CN(C)Cc1ccc(-c2cccc(Nc3nccc(NCC(O)c4ccccc4)n3)c2)cc1 (stereo not given) | 100 | 100 | 74 |
| N#Cc1cncc(-c2nc3c(N4CCC(N5CCCC5)CC4)cccc3n2CCNCc2ccccc2)c1.O=C(O)C(F)(F)F | 100 | 58 | 3 |
| CS(=O)(=O)c1ccc(OCCCN(Cc2ccccc2C(F)(F)F)c2ccc(C#N)c(C(F)(F)F)c2)cc1 | 94 | 76 | 4 |
| CN(C)CCN(C)C(=O)c1cc(-c2ccncc2)c(-c2ccc(Cl)c(O)c2)o1.Cl | 97 | 34 | 0 |
| Cc1ccc(S(=O)(=O)NC2=NC(=N)N(OCc3ccc(Cl)c(Cl)c3)C(C)(C)N2)cc1 | 88 | 0 | 0 |
| O=C(O)C(F)(F)F.c1ccc2[nH]c(-c3ccc(-c4ccc(CN5CCN(CCN6CCOCC6)CC5)cc4)cc3)nc2c1 | 98 | 99 | 43 |
| CN(C)CCNc1nccc(N2CCc3ncnc(Nc4ccc(OCc5cccc(F)c5)c(Cl)c4)c3C2)n1 | 100 | 97 | 65 |
| CCCCN(CCCC)C(=N)c1cccc2c1CCCC2.Cl | 95 | 9 | 11 |
| O=C(NCc1ccccc1)OC1CNCCC1c1ccc(C(O)Cc2ccccc2)cc1.O=C(O)C(F)(F)F (stereo not given) | 87 | 5 | 8 |
| CC(=O)Nc1ccc(C(=O)NC2CCN(c3ccnc4cc(Cl)ccc34)C2)cc1.O=C(O)C(F)(F)F (stereo not given) | 100 | 100 | 1 |
| CS(=O)(=O)c1ccc2c(c1)CCN(CCC1CCC(NC(=O)c3cc4cccc(Br)c4[nH]3)CC1)CC2 (stereo not given) | 92 | 7 | 27 |
| O=C(Nc1cccc(CN2CCCN(Cc3ccc(F)cc3)CC2)c1)c1ccc(Cl)c(Cl)c1.O=C(O)C(F)(F)F | 95 | 17 | 27 |
| CN(C)c1ccc(CN2CCC(NC(=O)c3ccc(-c4cccc(F)c4)s3)CC2)cc1.O=C(O)C(F)(F)F | 91 | 18 | 55 |

| Compound | Inhibition (Plasmodium falciparum [1]) [%] | Inhibition (Plasmodium falciparum [2]) [%] | Inhibition (HepG2) [%] |
| --- | --- | --- | --- |
| CN1CCC(N2CCN(Cc3cccc(-c4cccc(-c5nc6ccccc6[nH]5)c4)c3)CC2)CC1.O=C(O)C(F)(F)F | 100 | 100 | 19 |
| CCOC(=O)c1nc(-c2ccc(Cl)cc2)[nH]c1NC(=S)NCCCN1CCOCC1 | 92 | 33 | 22 |
| COc1cccc(C(=O)OC2=C3CCC(=O)C3(C)CCC2=O)c1 (stereo not given) | 93 | 9 | 37 |
| Cl.N#CC1(CCCNCCc2ccc(O)cc2)CCCc2c(O)cccc21 (stereo not given) | 95 | 3 | 0 |
| O=C(N[C@H](Cc1ccc(Cl)cc1)C(=O)N1CCN(c2ccnc3cc(Cl)ccc23)CC1)[C@H]1Cc2ccccc2CN1.O=C(O)C(F)(F)F | 85 | 41 | 16 |
| CCn1c(SCC(=O)Nc2cc(C(F)(F)F)ccc2Cl)nc2ccccc2c1=O | 93 | 95 | 8 |
| CN(C)CCN(C)Cc1ccc(-c2cccc(NC(=O)c3cccc(C#N)c3)c2)cc1.O=C(O)C(F)(F)F | 94 | 11 | 23 |
| Cc1ccc(-n2nc(-c3ccccc3)c3cc(C(=O)NCCN)sc32)cc1 | 92 | 43 | 28 |
| CC(=O)Nc1ccc(C(=O)Nc2cccc(-c3ccc(-c4nc5cc(F)ccc5[nH]4)cc3)c2)cn1 | 99 | 99 | 10 |
| CN(C)CCOc1ccc2c(=O)cc(CCc3cccc(F)c3F)n(CC(=O)N(C)Cc3ccc(-c4ccc(C(F)(F)F)cc4)cc3)c2c1.O=C(O)C(O)C(O)C(=O)O | 90 | 60 | 33 |
| CCCN1CCN(c2ccccc2NS(=O)(=O)c2ccc(C(=O)Nc3ccc(Cl)cc3)cc2)CC1.O=C(O)C(F)(F)F | 84 | 9 | 17 |
| COc1ccc(Nc2nccc(N3CCC(NS(=O)(=O)c4ccc(NC(C)=O)cc4)C3)n2)cc1 (stereo not given) | 100 | 16 | 3 |
| Cc1nc(-c2ccc(-c3ccc(C(=O)Nc4ccc(I)c(OCCN5CCCC5)c4)cc3)c(C)c2)no1.Cl | 95 | 35 | 96 |
| O=C(Nc1cccc(F)c1)NC1CCN(c2ccnc3cc(Cl)ccc23)C1.O=C(O)C(F)(F)F (stereo not given) | 100 | 64 | 13 |
| O=C(O)C(F)(F)F.c1ccc2c(c1)CN(Cc1ccsc1)CC1(CCN(Cc3c[nH]c4cnccc34)CC1)O2 | 87 | 75 | 38 |
| COCCNC(=O)C(CNC(=O)c1ccc2c(c1)OCO2)NC(=O)c1ccc(-c2ccccc2)cc1 (stereo not given) | 90 | 3 | 14 |
| Cc1cccc2nc(-c3ccc(-c4ccc(CNCCN5CCNCC5)cc4)s3)[nH]c12.O=C(O)C(F)(F)F | 88 | 0 | 30 |
| CC(C)(C)c1ccc(N2C(N)=NC(N)=NC2(C)C)cc1Cl.Cl | 94 | 3 | 51 |
| Cc1cc(Nc2ncc(Cl)c(Nc3ccccc3C(N)=O)n2)n[nH]1 | 98 | 96 | 70 |
| O=C(/C=C/c1ccc(Cl)c(Cl)c1)NCCCCCN1CCC(NC(=O)c2ccc([N+](=O)[O-])cc2)CC1 | 100 | 6 | 36 |
